Laboratory results published in PubChem BioAssay AID1159580 (chemical genetic matrix, 2015).
Screen size: about 5,500 compounds; about 2,000 (36%) were called active. About 18% were inconclusive and are not listed. No stated cut-off is given here; in the data, active means normalized growth mostly below about 0.91 (no sharp cut-off); inconclusive means no clear call, values can overlap the other calls; inactive means mostly above about 0.92. This is one part of the list.

Experiment: chemical genetic growth profiling, strain panel (AID 1159580);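 further: tested at 20 µM; growth read once vehicle control cultures reached saturation at 30 °C; 1 = growth at the plate median or of vehicle wells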
Settings: S. cerevisiae deletion strains, growth OD

Measured: normalized growth

CN1CCC2(CCN3CCc4c(oc5ccccc45)C3C2)N(C)C1=O (stereo not drawn)
inactive: locus YAL013W, strain DEP1, stronger effect = lower value 1.02 | locus YAL040C, strain CLN3, stronger effect = lower value 1 | locus YCL061C, strain MRC1 (second series), stronger effect = lower value 1 | locus YDR150W, strain NUM1, stronger effect = lower value 0.996 | locus YDR363W, strain ESC2, stronger effect = lower value 1.02 | locus YER002W, strain NOP16, stronger effect = lower value 1.01 | locus YMR263W, strain SAP30, stronger effect = lower value 1 | locus YNL153C, strain GIM3, stronger effect = lower value 1 | locus YNL175C, strain NOP13, stronger effect = lower value 1 | locus YNL197C, strain WHI3, stronger effect = lower value 1.01 | locus YNL224C, strain SQS1, stronger effect = lower value 1.01 | locus YOR083W, strain WHI5 (second series), stronger effect = lower value 1.02 | locus YPL055C, strain LGE1, stronger effect = lower value 1
